Data on 60 molecules can be found in ChEMBL document CHEMBL3988442, “University of Dundee, Small-Polar-MMV Screening Library” (2021).

The whole screen tested about 48,000 compounds, of which about 13,000 (27%) showed an effect of 50% or more. The list shows a part of the results.

The test system of the assay is Wolbachia pipientis. The experiment in a line: Anti-Wolbachia Cell-Based Screen. The class given is functional. Set-up: scale not given: in the data most compounds retested in dose-response had high values. The settings on record: 5 µM.
Take `CN(C)C[C@@H]1CN(Cc2ccccc2C#N)C[C@@H]1CO`: the “Percent Effect” value is on record as 8.186%.
The same measure for `CCc1nc(C)c([C@H]2CN(C)C[C@@H]2C(=O)Nc2ccc(OC)cc2)[nH]1`: 7.798%; for `O=C(c1ccc[nH]1)N1CC2(CCN(c3ncccn3)C2)C1`: -13.43%.
As for `CC(=O)c1sc(C(NC(=O)c2ccccc2)C2CC2)nc1C` (stereo not given), the “Percent Effect” value was 5.718%.
The figure for `O=C(c1n[nH]cc1Cl)N1CCOC(Cc2cccc(C(F)(F)F)c2)C1` (stereo not given) is 16.6%; for `CNC(=O)CS(=O)(=O)Cc1ccc(OC)c(F)c1` it is -52.3%; for `Cc1ncsc1C(=O)N1CCCC1c1c(C)nn(C)c1Cl` (stereo not given) it is 100%.
For the molecule `CCOCc1ncn2c1CN(S(=O)(=O)c1ccc(F)cc1)CC2`, the “Percent Effect” value was found to be 3.769%.
The same measure for `CCN(Cc1noc(CC(C)C)n1)Cc1cccc(F)c1O`: 21.71%; for `N#Cc1cccc(CS(=O)(=O)NCCC(O)c2ccccc2)c1` (stereo not given): 7.655%; for `COc1ccc2c(c1)CC(C(=O)N(C)CCCc1cnn(C)c1)CO2` (stereo not given): -3.689%.
On to `Cc1cc(SC(C)(C)C)ccc1NC(=O)CNC(N)=O`, for which the “Percent Effect” value was determined as -8.144%.
As to `COCCNC(=O)[C@@H](C)[C@@H]1CCc2c(C)cc(OCC(=O)O)c(C)c2C1`, the “Percent Effect” value is reported as -3.996%.
The same measure for `Cc1nc2cc(=O)[nH]n2c(C)c1CNC(=O)C(C)(C)c1ccccc1`: -10.11%; for `Cc1nc(-c2cnn(C)c2)nc2c1CN(C(=O)c1cccn1C)CC2`: -11.99%; for `Cc1cc(CC(=O)NCC(O)COc2ccc(F)c(F)c2)n[nH]1` (stereo not given): -4.204%.
The same measure for `CC(C)NC(=O)C1CCN(C(C)C(=O)N2CCc3sccc3C2)CC1` (stereo not given): -8.464%.
The same measure for `Cc1cc(C)n(CC2CCCN2C(=O)CCCc2ccccn2)n1` (stereo not given): -3.027%; for `CC(=O)N1CCC(c2cc(C(F)(F)F)nc3nccn23)CC1`: 113.6%; for `O=C(Nc1ccccc1F)NC1(CO)CCOCC1`: 2.484%.
As for `CN(C)CCn1c2c(ccc1=O)CCN(C(=O)c1ccoc1)CC2.O=C(O)C(F)(F)F`, the “Percent Effect” value came out at 107.6%.
Take `CCc1cnc(CN(C(C)=O)C2CCN(CC(=O)N3CCCC3)C2)o1` (stereo not given): the “Percent Effect” value is on record as 113.8%.
The same measure for `Nc1nc2c(c(NCc3cnc4c(c3)CCC4)n1)CCNC2`: 77.65%.
`O=C(c1ccc(C2CCCN2)s1)N1CC=CC1` (stereo not given): the “Percent Effect” value is reported as 0.32%.
Take `CC1CCCN(C(=O)Cn2cc(I)cn2)C1` (stereo not given): the “Percent Effect” value is given as 2.299%.
The same measure for `Cc1ccc2cc(C(=O)N3CCN(C(=O)c4ccoc4)CC3)[nH]c2c1`: 0.1699%; for `Fc1ccc(CN2CCC(c3n[nH]c4nccnc34)CC2)cc1F`: -10.9%; for `CCOc1nc2cnccc2n(CC(=O)NCc2ccco2)c1=O`: 96.93%.
As for `CSCC(=O)N1CCCC(n2ccnc2C(C)C)C1` (stereo not given), the “Percent Effect” value came out at -4.829%.
Take `CCc1nnc(Nc2cc(C)nc(C3CCN(c4ncccn4)C3)n2)s1` (stereo not given): the “Percent Effect” value was 164.2%.
The figure for `Cc1nc(CN2CCCN(c3nccs3)CC2)no1` is 78.71%.
The figure for `Cc1csc(CNC(=O)N(C)Cc2cnn(C)c2)n1` is 7.256%; for `CC(C)N1Cc2cccc(NCC(=O)N(C)C)c2C1` it is -13.34%.
With `Cc1cc(F)ccc1C(=O)N1CCN(C)C2(CCC(=O)N(C)CC2)C1` (stereo not given), the “Percent Effect” value is reported as 91.8%.
As for `CCc1nc(CN(C)C(=O)c2cc(NC(C)=O)ccc2Cl)no1`, the “Percent Effect” value is given as -10.82%.
For `CCc1ccc(O)c(C(=O)N2CCN(CC(=O)N(CC)CC)CC2)c1`, the “Percent Effect” value was 11.73%.
The figure for `O=C(CCc1cccs1)N1CCC(N2CCNC2=O)CC1` is 8.278%; for `CC(C)CN(CC(O)c1ccccc1)C(=O)NC(C)C` (stereo not given) it is 126.3%; for `CCc1ncc2c(n1)CN(Cc1cn3ccsc3n1)CC2` it is 20.43%.
On to `Cn1c(SCc2noc(-c3ccsc3)n2)nnc1C1CCS(=O)(=O)C1` (stereo not given), for which the “Percent Effect” value is -1.02%.
As for `COc1cc(N2CCc3ncnc(-c4ccncc4)c3CC2)ncn1.O=C(O)C(F)(F)F`, the “Percent Effect” value is 4.079%.
The figure for `CC(=O)N(Cc1ncc(C(C)C)o1)C1CCN(CCn2cccn2)C1` (stereo not given) is 8.925%; for `Cn1c(-c2ccc(F)cc2)cn2cc(C(=O)N3CCC(N)C3)nc2c1=O` (stereo not given) it is -3.321%.
For `Cc1cccc(CN2C(=O)CO[C@@H]3CN(C4CCOCC4)C[C@H]32)c1.O=C(O)C(F)(F)F`, the “Percent Effect” value turned out to be 109.7%.
With `CC(O)CN1CCN(C(=O)c2ccc(Br)o2)CC1` (stereo not given), the “Percent Effect” value was -12.79%.
`O=C(Cc1cccnc1)N1CCCC(n2cncn2)C1` (stereo not given): the “Percent Effect” value was 106.6%.
With `COCC(=O)N1CCCC1c1csc(Nc2cnccn2)n1` (stereo not given), the “Percent Effect” value is recorded as 91.87%.
The figure for `O=C(c1cccnc1)N1CCOC(c2ccc(-c3cncnc3)cn2)C1` (stereo not given) is 91.28%.
On to `c1cncc(COCC2CN(Cc3ccncc3)Cc3ccnn3C2)c1` (stereo not given), for which the “Percent Effect” value is reported as -8.453%.
As for `Cc1cccc(NC(=O)N2Cc3c(CN(C)C)nn(C)c3C2)c1`, the “Percent Effect” value is given as -10.1%.
The figure for `CCN(CC)C(=O)c1cnc(Sc2nccn2C)c(Cl)c1` is -3.996%.
The figure for `CC(C)(C)CNCC1(O)CCCN(Cc2ccccc2F)C1=O` (stereo not given) is -15.35%.
The figure for `Cc1ccc(CN(C)C(=O)CN2CCOC(Cn3cccn3)C2)o1` (stereo not given) is 114.2%.
With `CC(C)(N)C(=O)N1CCCC1c1cncc(Oc2ccc(F)cc2)n1` (stereo not given), the “Percent Effect” value was 9.255%.
The figure for `O=C(O)C(F)(F)F.O=C(c1ccco1)N1CCO[C@@H]2CN(c3ccccn3)CC[C@@H]2C1` is 6.986%.
`CCNC(=O)N(Cc1cccc(OC)c1)C1CCC(O)CC1` (stereo not given): the “Percent Effect” value came out at -8.682%.
The figure for `Cc1nnc([C@@H]2CC[C@@H]3[C@@H](CCN3C3CCC3)O2)o1` is 107.1%; for `CC(=O)N1CCc2nc(-c3ccc(F)cc3)nc(NC(C)C)c2CC1` it is 94.36%; for `Cc1ccc(F)c(S(=O)(=O)NCc2cccc(N3CCOC3=O)c2)c1` it is -1.653%.
With `O=C(NCC1CC1)C1CN(C(=O)c2ccnnc2)CC12CCOCC2` (stereo not given), the “Percent Effect” value is on record as -9.874%.
